Experimental data taken from the supplement of paper PMC6555819.

Test system: VDR:RXRa (NR concentration 270 nM, RXRa partner concentration 90 nM)
Assay: PBM binding z-score (relative to random genomic background probes); higher = stronger binding; sequences stand for … in GC…GCGATTGACAGCGTAGAATGAAGG
Description: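 Protein-binding microarray (Agilent 4x180K custom design, double-stranded 60-nt probes: 5' GC cap, 34-nt variable region, 24-nt constant primer region; full probe sequence given). Purified or IVT nuclear receptor:RXRα heterodimers (3:1 NR:RXRα, mostly 270:90 nM) or homodimers were incubated for 1 h in PBS with 2% milk and no ligand, then detected with Alexa488 antibodies. Fluorescence from o1-orientation probes (~5 replicates averaged) was converted to z-scores against 500 random hg19 background probes. Variable regions are seed direct-repeat (DR0–DR5) sites, all their single-nucleotide variants and half-site ablations.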

Sequence	PBM binding z-score
GCGACTGGGGCAAAGCAAGTTACCATAAGGTTGG	-0.206
ATATGTAGGTTGGCTGGGGTCATTCAGACTAGGC	5.67
CGAACTAGGTCATTGACAGGATAGTGAATAGTAA	1.64
CCGAGTAGGTTATGTGGCATTCAGGCAACGGTGA	-0.184
CCAGACAGGCGAAAGGTAACTCAGTCTGGTACGC	-0.255
TCATATATGTAAAAGGTGAAAGTCGGTGTGGTAA	1.24
CGTCAAAGTTCAAGGTAACGTCACAGAAAGCAGC	3.96
GCTGCTAGGTCAAGTGATGGTCAGCTAAAGCTCG	1.63
AGAACGAGGGCACGCTTAGTTGATAGCAGAGTAG	1.19
CGTCCAAGGTCTGCAGGTCAGTGAAAGCGACGTG	-0.117
CCTAGTTGGTCGAGGTCACACACGCTATAGGTAC	4.8
TAGCCTAGGTCATTGGGCCACTATAGTACGCATC	2.23
ACTAGCAGGCCAAGGGTCCCTCAAGATTAGTCCG	-0.454
GCTTGTAGATCAAGGTTACGAAAGACTAAGCTAA	0.359
TTACCAAGGGGAAGGTCGTTGATCCCTCTGTAGA	0.561
TCAGACAGATGAAGGTAACTCAGGTACGCAGTCG	0.608
CAAACTAGGTCAAAGGTCATAGTCGAGCCAACCA	6.71
TCTAGCAGGGCAGAGGGTCACTCAAGAGGTACGG	1.63
ACTAGTTGGTCAGCCGAGGTCACACACAATTCGG	4.66
AGAATGAGGTTATGCGTAGATCAGGGAAGAAAGT	1.15

Sequence	PBM binding z-score
CAAACTAGGTCACGAAAGGTCAAAGACGAATGAC	6.91
ATCTCTAGGTAACAAGTTCAGGGAAAGAGAGGAC	2.25
AGAACGAGGGCACGCTGAGTTGATAGAAGAGTAG	2.26
CAAACTAGGTCAAGAGGGCAAAGTCCGCTTCCCG	3.46
ATCTCTAGGTAAAGATAGATCAGTGAATGCAAAT	0.00458
TCTAGTTAGTCAAAGGTCACACACTCGAAATGCG	4.97
TATACCGGGTCAAAGGCCAGAGTACGAATGTCGA	3.9
CGTCCAAGGTCAAGGTCATTGAAAGAGACTCGAA	5.37
TCTTGTAGCTCAAGCAGGTTAAGAAAGCCTGAGT	-0.0447
CGTCCAAGGTCAAAGTCAGTGAAAGAGACTCGAA	3.77
GCGACTGGGGCAAAGCAGGTTACCGTAAGGTTGG	-0.0193
ACAAACAGGTGATGAAGGTAACTCAGGCTATCAT	0.56
CAAACTAGGTCCAGGTCAAAGTCGGTTTGTGCCA	3.06
ATATGTAGGTTATCGCGTCATTCAGTTTGCGCAT	0.798
TCTAGTTCGTCAAAGGTCACACACTCGAAATGCG	5.77
GCTATTAGTTGATAGGGCAACCGAATGATTCTCG	-0.195
ATCGAAAGGTCGCGGTGAGTATAGAGAAAGGGAA	3.74
CCGAGTAGGTTATTGGGCATTCAGGCAACGGTGA	-0.494
TCTTGTAGATCAACTGGAGGTTAAGAAAGATCGA	0.589
GCTCGGAGGACAATGTCAGAGCTTTGTCCGTAGA	-0.573
